Assay results as given in PubChem BioAssay (NCATS).
Results filed as inconclusive are left out. Unmarked numbers belong to inactive results. Calls of active or inactive are those of the source. Calls come from the whole dose curve; as a rule, active = well fitted activation curve with a large enough effect in the signal ratio, with a control signal flat (not every such curve was filed as active); inconclusive = small, poorly fitted or top-dose-only effect, or effect the other way, or a change in a side signal; inactive = flat fitted curve, though single readings scatter; the % refers to the signal ratio.
Potency is the fitted concentration of half-maximal effect.

Assay: qHTS Assay for Identification of Small Molecule Agonists for Hypoxia Response Element Signaling Pathway (AID 914); for activation: % of control where 0% means no effect
Details: ME-180 (cervical carcinoma) HRE-bla reporter, beta-lactamase ratio, CoCl2, 17 h; activation: active compounds read high
Excerpt: NIH Molecular Libraries Screening Centers Network [MLSCN]
NIH Chemical Genomics Center [NCGC]
Hypoxia-inducible factor-1 (HIF-1) is the major hypoxia-regulated transcription factor that controls cellular responses to low oxygen concentration. HIF-1 is composed of two subunits: hypoxia responsive HIF-1 alpha and constitutively expressed HIF-1 beta, which is also known as aryl hydrocarbon receptor nuclear translocator. During hypoxic conditions, HIF-1 alpha heterodimerizes with HIF-1 beta and translocates into the nucleus where the HIF-1 complex binds to the hypoxia-response element (HRE) and activates expression of target genes such as VEGF (vascular endothelial growth factor). HIF-1 alpha protein levels are elevated in many solid tumors, including those of the cervix and brain. Within tumors, cells that are the greatest distance from blood vessels and therefore the most hypoxic express the highest levels of HIF-1 alpha. Therapeutic blockade of the HIF-1 signaling pathway in cancer cells therefore provides an attractive strategy for development of anticancer drugs.
Using a beta-lactamase reporter-gene under control of the hypoxia response element, a cell-based assay [CellSensor(TM) HRE-bla ME-180 developed by Invitrogen Corp.] was used to measure hypoxia-induced signaling. Library compounds were measured for their ability to positively modulate the action of EC50 CoCl2 on reporter gene activity. Compounds were screened in a titration series in 1536-well format. Positive modulators were identified based on the AC50 values derived from the screening data.
NCGC Assay Protocol Summary:
2500 cells/5uL in Opti-MEM medium containing 0.5% dialyzed FBS, 0.1 mM NEAA, 1 mM sodium pyruvate and 10 mM HEPES was dispensed into 1536-well plates and cells were cultured at 37 degrees Celsius overnight. Next day 23 nL of compounds or DMSO were delivered to each well using a pin tool, and 1uL of EC50 level of CoCl2, or EC100 level of CoCl2, or assay medium was added. And then the plates were incubated at 37 degrees Celsius for 17 hours. 1 uL of CCF4-dye mixture was added to each well. After incubated at room temperature for 2.5 hours the plates were measured on an EnVision plate reader at Excitation 405nm, Emission1=460nm and Emission 2=530nm. The %Activity was determined from the ratio of 460nm/530nm.
In the case of `CCOC(=O)C(c1ccccc1)N1CCN(c2ccc(OC)cc2)CC1` (stereo not given), the activation was -13.4%.
For `CCC(=O)Nc1c(C#N)c2nc3ccccc3nc2n1C1CCCCC1`, the Potency was 10 µM (active).
In the case of `Cc1c(C)c2cc(Cl)c(O)c(CN3CCN(C)CC3)c2oc1=O`, the Potency was 7.94 µM (active).
Work on `COCCNc1nc2c(c(=O)n(Cc3ccc(OC)cc3)c(=O)n2C)n1C` yielded an activation of -9.75%.
`O=C1C2ON(c3ccccc3)C(c3cccnc3)C2C(=O)N1c1ccc(Cl)c(Cl)c1` (stereo not given) showed an activation of 2.42%.
With `CC(C)CNC(=O)c1c(N)n(/N=C/c2cccnc2)c2nc3ccccc3nc12` the Potency was 10 µM (active).
In the case of `CCOc1cccc(N2C(=O)CC(N(CCc3ccc(OC)c(OC)c3)C(=O)CC)C2=O)c1` (stereo not given), the activation was 11%.
`COc1cccc(/C(O)=C2/C(=O)C(=O)N(CCCN(C)C)C2c2cccc(Cl)c2)c1` (stereo not given) showed an activation of 9.88%.
`C=CCn1c(=S)[nH]c2nc3c(cc2c1=O)COC(C)(C)C3` showed an activation of -5.87%.
`Cc1cc(C)n(C(=O)CN2C(=O)CCC2=O)n1` showed an activation of 6.68%.
`N#Cc1nc(COc2ccccc2)oc1N1CCCC1` gave an activation of -0.614%.
`CC(C)OC(=O)C(CC(=O)O)NCc1ccccc1` (stereo not given) gave an activation of 19.8%.
In the case of `CCOC(=O)C1/C(=N\O)CC(C)(O)C(C(=O)OCC)C1c1ccc(OC)c(OC)c1` (stereo not given), the Potency was 0.794 µM (active).
Work on `CC(=O)N1CCN(c2nc(CC(C)C)c3c(c2C#N)CCC3)CC1` yielded an activation of 24.5%.
`COC(=O)C(NC(C)=O)(Nc1ccc(Br)cn1)C(F)(F)F` (stereo not given) showed an activation of 3.3%.
In the case of `CNc1nc(C)c(C#N)cc1C(C)=O`, the activation was 6.97%.
Molecule `C[N+](C)(C)CCN(Cc1cccs1)c1ccccn1` has an activation of 3.56%.
`Cn1cc(Br)cc2nc(C(F)(F)F)nc1-2` gave an activation of 2.94%.
In the case of `COc1ccc2c(c1)CN([C@H](C)[C@@H]1CC[C@@H]3[C@H]4CC[C@H]5C[C@@H](O)CC[C@@]5(C)[C@H]4CC[C@]31C)CO2`, the activation was 15.9%.
`O=c1c2ccccc2ncn1Cc1ccco1` showed an activation of 2.2%.
`COc1ccc(C2C(C(C)=O)=C(O)C(=O)N2c2nccs2)cc1OC` (stereo not given) showed an activation of -13.7%.
`CC(C)c1nc(N2CCOCC2)c(C#N)c2c1COC(C)(C)C2` showed an activation of -24.7%.
With `O=c1/c(=C\c2cccn2-c2ccccc2)sc2nc3ccccc3n12` the Potency was 12.6 µM (active).
Molecule `Cc1ccc(-n2c(SCC(=O)NCc3ccco3)nc3nc4c(cc3c2=O)COC(C)(C)C4)cc1` has an activation of -23.6%.
`C=CC(O)Cc1c(C)n[nH]c1C` (stereo not given) gave an activation of 4.5%.
Molecule `CC1=CC(c2ccccc2)n2nc(N3C(=O)C4CC=CCC4C3=O)nc2N1` (stereo not given) has an activation of 6.95%.
Molecule `CC(C)OCCCNc1ncnc2c1cnn2-c1ccccc1` has an activation of -23.4%.
For `Cc1nn(-c2ccccc2)c2c1C(c1ccc(F)cc1F)C(C#N)=C(N)O2` (stereo not given), the activation was -12.7%.
With `O=c1cc(N2CCCCC2)nc2n1CCCS2` the Potency was 6.31 µM (active).
With `CCCCOc1ccc(C(=O)Nc2ccc(N3CCN(C(C)=O)CC3)cc2)cc1` the Potency was 2.51 µM (active).
Work on `CC1(C)Cc2c(C#N)c(NCC3CCCO3)nc(-c3ccco3)c2CO1` (stereo not given) yielded an activation of 25.9%.
Work on `O=C1C2ON(c3ccccc3)C(c3cccnc3)C2C(=O)N1Cc1ccccc1` (stereo not given) yielded an activation of 1.83%.
`CCN(CC)CCNC(=O)c1ccccc1N` gave an activation of 10.3%.
`CCOc1ccc(/C(O)=C2/C(=O)C(=O)N(CCN(C)C)C2c2ccccc2)cc1Cl` (stereo not given) gave an activation of 2.13%.
For `COCCNC(=O)c1c(N)n(/N=C/c2cccs2)c2nc3ccccc3nc12`, the Potency was 10 µM (active).
`COc1ccc2c(c1)c(C(=O)CN1CCOCC1)c(C)n2C` gave an activation of 8.25%.
In the case of `CCC(C(=O)Nc1ncn[nH]1)(C(F)(F)F)C(F)(F)F`, the activation was -10.1%.
With `Cc1cccc(N2CC(=O)N(c3cccc(C)c3)CC2=O)c1` the activation was 1.3%.
Work on `CC12CN3CC(C)(CN(C1)C3c1ccc(Br)cc1O)C2` (stereo not given) yielded an activation of -25.5%.
In the case of `COC(=O)c1sc(NC(C)=O)c(C(=O)OC)c1C`, the activation was 21.1%.
